Data reported in ChEMBL document CHEMBL2218924, “A broad activity screen in support of a chemogenomic map for kinase signalling research and drug discovery” (Biochem J, 2013).

Molecular target: Tyrosine-protein kinase Lyn (Homo sapiens) (UniProt P07948)
Details: at 1 µM

Tyrosine-protein kinase Lyn (Homo sapiens), sequence (P07948 2-512 limits assumed): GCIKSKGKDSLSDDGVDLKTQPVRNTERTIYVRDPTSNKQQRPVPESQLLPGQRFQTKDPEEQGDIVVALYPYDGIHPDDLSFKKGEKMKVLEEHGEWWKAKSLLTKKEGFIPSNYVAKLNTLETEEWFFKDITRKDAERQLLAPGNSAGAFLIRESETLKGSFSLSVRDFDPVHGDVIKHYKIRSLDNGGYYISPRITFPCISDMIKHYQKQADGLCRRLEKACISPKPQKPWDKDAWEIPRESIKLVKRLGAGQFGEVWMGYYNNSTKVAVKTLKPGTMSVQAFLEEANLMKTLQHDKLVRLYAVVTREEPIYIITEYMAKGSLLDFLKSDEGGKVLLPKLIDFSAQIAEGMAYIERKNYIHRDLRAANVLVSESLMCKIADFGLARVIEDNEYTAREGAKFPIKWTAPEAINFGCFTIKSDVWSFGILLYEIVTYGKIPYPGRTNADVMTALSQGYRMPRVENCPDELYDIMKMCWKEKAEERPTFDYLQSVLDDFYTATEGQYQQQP

Row | SMILES | residual activity [%]
1 | NC(=O)c1ccc2[nH]c(-c3ccc(Oc4ccc(Cl)cc4)cc3)nc2c1 | 91
2 | Cc1nc(-c2ccccc2)c(-c2ccncc2)o1 | 0
3 | CCOc1cc2ncnc(Nc3cccc(Br)c3)c2cc1OCC | 3
4 | CC(C)n1cnc2/c(=N/c3cccc(Cl)c3)nc(NCCO)[nH]c21 | 20
5 | Nc1nc(Nc2ccc(S(N)(=O)=O)cc2)nn1C(=S)Nc1c(F)cccc1F | 6
6 | Cc1ccc(S(=O)(=O)/C=C/C#N)cc1 | 92
7 | Ic1cccc(CSc2nnc(-c3ccncc3)o2)c1 | 63
8 | O=C1NC(=O)c2c1c1c3ccccc3[nH]c1c1[nH]c3cc(Br)ccc3c21 | 72
9 | O=C1NC(=O)/C(=C\c2ccc3nccnc3c2)S1 | 99
10 | CCN(CC)CCCCN1c2ccccc2Oc2ccc(Cl)cc21 | 102
11 | COc1cccc(-c2cc(=O)c3ccccc3o2)c1N | 93
12 | O=C1c2ccccc2-[n+]2ccc3c([nH]c4ccccc43)c21 | 88
13 | Oc1ccc(-c2nc(-c3ccc(F)cc3)c(-c3ccncc3)[nH]2)cc1 | 66
14 | Cc1nc2cc3nc(-c4cccs4)cnc3cc2n1C | 91
15 | COc1ccc(C(=O)Nc2sc3c(c2C(N)=O)CCCC3)cc1OC | 69
16 | Cn1cc(/C=C2\C(=O)Nc3ccc(S(N)(=O)=O)cc32)c2ccccc21 | 10
17 | Nc1ccc2ncnc(NCCc3ccc(Oc4ccccc4)cc3)c2c1 | 24
18 | CO[C@H]1C[C@@H]2CC[C@@H](C)[C@@](O)(O2)C(=O)C(=O)N2CCCC[C@H]2C(=O)O[C@H]([C@H](C)C[C@@H]2CC[C@@H](O)[C@H](OC)C2)CC(=O)[C@H](C)/C=C(\C)[C@@H](O)[C@@H](OC)C(=O)[C@H](C)C[C@H](C)/C=C/C=C/C=C/1C | 86
